# Screening data (PubChem BioAssay)
# This is one part of a sample in which hits are shown more often than they occur.
# RT RNaseH block: blocks HIV-1 RNase H cleavage of RNA/DNA duplex; inhibition, % at 10 µM; RT-RNase H RNA/DNA duplex cleavage, fluorescence; 65,000 tested, 1.9% active; P04585; AID 565; in the data active = inhibition above about 50%
# * marks the source's active call; other numbers are inactive results.
SMILES,RT RNaseH block
COC(=O)c1c(C(=O)OC)c2ccncn2c1Cl,-2.5
N#CC1=C2SCN(Cc3ccccc3)CN2C(=O)CC1c1cccs1 (stereo unspecified),64.8*
COc1ccc(S(=O)(=O)N2Cc3ccccc3CC2C(=O)Nc2nccs2)cc1OC (stereo unspecified),-0.8
O=C(NCC(=O)N(c1ccc2c(c1)OCCO2)C(C(=O)NC1CCCC1)c1ccco1)c1ccco1 (stereo unspecified),-2.7
CCCCOC(=O)Nc1cc(OC)c(Cl)cc1OC,-32.2
CCCn1c2c(c(O)c(C(=O)Nc3ccccc3)c1=O)CCCC2,-3.9
CCCn1c(=O)c(C(=O)NCc2ccncc2)c(O)c2ccccc21,-29.5
COCC(=O)N(C)C1(c2nnnn2CCOC(=O)Nc2cccc3ccccc23)CCCC1,1.3
Cc1nc2scc(-c3ccccc3)c2c(=O)n1N,-4.6
CCOc1ccc(-n2c3nc4ccccc4nc3c3c(=O)n(Cc4ccco4)cnc32)cc1,4.0
CCOC(=O)c1c(C)oc2c1c(C=NC1CCS(=O)(=O)C1)c(O)c1ccccc12 (stereo unspecified),6.2
Cc1cc(C(=O)CSc2nnc(-c3cccs3)o2)c(C)n1-c1ccccc1,-7.5
O=C(CSc1nc2ccccc2[nH]1)NCCN1CCCCC1,-12.9
COCCN1Cc2cccc(C(=O)Nc3c(C)cccc3C)c2C1=O,58.1*
Cc1ccc(S(=O)(=O)NCCCOC(=O)Nc2ccncc2)cc1,-2.1
COc1ccc(/C(O)=C2\C(=O)C(=O)N(c3cc(C)on3)C2c2ccccc2OC)cc1C (stereo unspecified),6.0
CCc1nn2c(=O)cc(CSc3nc4sc5c(c4c(=O)n3C)CCCC5)nc2s1,-17.3
Cc1cc(C)c(Cn2c(=O)n(CCCC(=O)NCc3ccco3)c(=O)c3ccccc32)c(C)c1,79.9*
COc1ccc(N2CCN(Cc3cc(=O)oc4ccc(Cl)cc34)CC2)cc1,23.6
Cn1c(N)c(C(=O)NCc2ccccc2)sc1=S,-5.9
COC(=O)c1ccc(CN2C(=O)NC3(CCCCC3C)C2=O)o1 (stereo unspecified),-1.5
COCCOC(=O)C1=C(C)N=C2SCCC(=O)N2C1c1cccc(Br)c1 (stereo unspecified),-4.4
COc1ccc(CCC(=O)Nc2ccc(-c3noc(-c4ccc(OC)c(OC)c4)n3)cc2)cc1,60.6*
COc1ccc(C2CC(=O)N3CN(c4ccccc4F)CSC3=C2C#N)cc1OC (stereo unspecified),59.1*
Cn1nnc(NC(=O)COc2ccc(C3CCCCC3)cc2)n1,-13.9
SMILES,RT RNaseH block
Cc1c(C(=O)OCC2CCCO2)[nH]c2c1C(=O)CC(c1ccc(N(C)C)cc1)C2 (stereo unspecified),0.8
Cc1ccc(-c2n[nH]c(=S)n2C)cc1,-8.9
CCC(CC)C(=O)Nc1cc(C)c2c(=O)oc3ccccc3c2n1,-4.7
CC(C)(C)NC(=O)c1ccc2c(c1)N(CC(=O)N1CCN(c3ccc(F)cc3)CC1)C(=O)C(C)(C)O2,-1.9
O=C(Nc1nnc(C2CC2)s1)C1Cc2ccccc2CN1S(=O)(=O)c1cccs1 (stereo unspecified),58.9*
COc1cccc(NC(=O)CCS(=O)(=O)c2cccs2)c1,-17.5
COc1ccc(-c2cc3c(=O)n(CC(=O)NC4CCN(Cc5ccccc5)CC4)ncn3n2)cc1,63.7*
CCOc1ccc(-n2nc(C(=O)N3CCOCC3)c3ccccc3c2=O)cc1,-10.3
Cc1cc(C(=O)Nc2sc3c(c2C#N)CCCC3)no1,2.5
COc1nnc(-c2ccc(N3CCCCC3)c(N)c2)c2ccccc12,-25.4
CCOCC(=O)Nc1cc(-c2cn3cccnc3n2)ccc1C,-14.8
CCN(CCNC(=O)C1CCN(c2nnc(-n3cccc3)s2)CC1)c1ccccc1,2.5
CC(C)[C@H](NC(=O)OC(C)(C)C)c1nnc(SCC(=O)Nc2ccc(Br)cc2)o1,-21.9
O=C(CCN1CCc2ccccc2C1)Nc1ccccc1F,-10.0
Cc1onc(-c2c(F)cccc2Cl)c1C(=O)NCCc1ccc(S(N)(=O)=O)cc1,54.5*
CCc1ccc(C2CC(=O)N3CN(c4ccccc4)CSC3=C2C#N)cc1 (stereo unspecified),61.5*
CCCCn1c(SCC(=O)Nc2cccc(OC)c2)nc2ccc(N3CCOCC3)cc2c1=O,50.6*
CC(NC(=O)Cc1ccc(F)cc1)C(c1cccs1)N1CCN(C)CC1 (stereo unspecified),-11.3
Clc1ccc(-c2nnc3sc(Cc4cccs4)nn23)c(Cl)c1,-19.2
C#CCSC1=C(C#N)C(c2cccs2)C(C(=O)OCC)=C(C)N1 (stereo unspecified),8.6
NC(=O)c1c(-c2cccs2)csc1N,80.2*
Nc1nc(-c2cccc(NS(=O)(=O)c3ccccc3)c2)cs1,-8.3
O=C(OC(C(=O)NCc1ccc2c(c1)OCO2)c1ccc(Cl)cc1)c1ccco1 (stereo unspecified),2.7
CCCc1cc(C(=O)Nc2ccccc2C(=O)OC)no1,-4.2
COC(=O)c1c(-c2ccc(F)cc2)csc1NC(=O)c1ccco1,7.7
COc1ccc(CN(Cc2ccccn2)C(=O)CN2C(=O)C(C)Oc3ccccc32)cc1 (stereo unspecified),-6.3
Cn1c(=O)c2c(SCc3ccccn3)nc(-c3ccccc3)nc2n(C)c1=O,-10.3
COc1ccc(-n2c(COc3ccc(C)cc3)nnc2SCC(N)=O)cc1,0.6
COc1ccc(OC)c(-n2c(SCC(=O)NCc3ccco3)nnc2-c2c[nH]c3ccccc23)c1,-0.7
